Measured values as given in PMC7862700, “An all-to-all approach to the identification of sequence-specific readers for epigenetic DNA modifications on cytosine”.

Experiments:
Test in all cases: DAPPL (digital affinity profiling via proximity ligation, sequencing); 10 mM Tris-HCl pH 7.5, 50 mM NaCl, 1 mM DTT, 4% glycerol, room temperature, 30 min; GST-TFs on glutathione beads, 16-mer random dsDNA library, 0.1% formaldehyde crosslink after washing; high values mean tight binding
[1] = target: T1, FLI1 (Homo sapiens, UniProt Q01543 1-452); conditions: protein: recombinant; tags: N-terminal GST; dsDNA, one strand shown
T1 sequence: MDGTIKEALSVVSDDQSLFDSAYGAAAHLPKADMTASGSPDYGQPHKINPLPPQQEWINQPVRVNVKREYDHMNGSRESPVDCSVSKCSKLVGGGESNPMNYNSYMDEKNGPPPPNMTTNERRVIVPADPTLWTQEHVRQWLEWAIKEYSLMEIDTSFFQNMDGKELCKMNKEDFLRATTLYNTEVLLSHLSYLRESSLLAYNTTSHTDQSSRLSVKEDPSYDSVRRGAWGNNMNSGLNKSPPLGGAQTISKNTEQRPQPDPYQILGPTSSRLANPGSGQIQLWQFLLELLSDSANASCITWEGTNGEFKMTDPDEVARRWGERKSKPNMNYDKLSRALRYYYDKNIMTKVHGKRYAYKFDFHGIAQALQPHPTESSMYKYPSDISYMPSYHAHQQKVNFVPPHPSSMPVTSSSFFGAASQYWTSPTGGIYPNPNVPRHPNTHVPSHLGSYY
Procedure, shortened: (§1)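 Sequencing on an Illumina NextSeq500 followed washing, crosslinking with 0.1% formaldehyde, proximity ligation (BsaI/T4 ligase, 1 h, 37 °C) and PCR amplification of pools that had been incubated for 30 min at room temperature with 200 nmole of a random double-stranded 16-mer DNA library in Tris/NaCl/DTT/glycerol buffer. Each pool held DNA-barcoded human transcription factors, expressed in yeast as GST fusions and captured on glutathione beads, plus a tag-only sample. Binding signal is a hexamer's read frequency for a factor divided by its frequency in the tag-only sample.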

[2] = target: T2, ELK1 (Homo sapiens, UniProt P19419 1-428); conditions: protein: recombinant; tags: N-terminal GST; dsDNA, one strand shown
T2 sequence: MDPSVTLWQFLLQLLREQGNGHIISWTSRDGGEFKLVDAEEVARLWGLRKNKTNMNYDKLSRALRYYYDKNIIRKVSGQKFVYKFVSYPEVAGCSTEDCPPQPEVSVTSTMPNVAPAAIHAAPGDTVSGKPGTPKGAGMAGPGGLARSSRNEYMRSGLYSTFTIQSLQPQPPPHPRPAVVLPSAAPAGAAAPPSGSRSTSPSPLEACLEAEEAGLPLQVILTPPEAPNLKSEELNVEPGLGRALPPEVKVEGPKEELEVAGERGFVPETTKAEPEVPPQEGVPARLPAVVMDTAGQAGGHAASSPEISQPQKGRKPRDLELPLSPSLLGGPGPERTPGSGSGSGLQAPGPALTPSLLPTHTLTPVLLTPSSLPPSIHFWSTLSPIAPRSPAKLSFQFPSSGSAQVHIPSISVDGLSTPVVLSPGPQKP
Procedure, shortened: as §1

[3] = target: T3, GABPA (Homo sapiens, UniProt Q06546 1-454); conditions: protein: recombinant; tags: N-terminal GST; dsDNA, one strand shown
T3 sequence: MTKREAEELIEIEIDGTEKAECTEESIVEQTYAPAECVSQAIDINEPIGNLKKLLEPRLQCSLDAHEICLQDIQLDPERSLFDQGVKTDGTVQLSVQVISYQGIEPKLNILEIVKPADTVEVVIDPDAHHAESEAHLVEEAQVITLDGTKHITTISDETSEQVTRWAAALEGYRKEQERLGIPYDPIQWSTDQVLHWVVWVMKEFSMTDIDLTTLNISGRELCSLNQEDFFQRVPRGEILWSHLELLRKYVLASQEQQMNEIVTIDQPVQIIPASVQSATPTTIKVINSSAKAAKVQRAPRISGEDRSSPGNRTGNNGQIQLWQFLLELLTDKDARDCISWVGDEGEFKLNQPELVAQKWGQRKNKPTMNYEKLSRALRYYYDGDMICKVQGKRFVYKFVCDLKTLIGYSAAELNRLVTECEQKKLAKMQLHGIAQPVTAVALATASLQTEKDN
Procedure, shortened: as §1

[4] = target: T4, ERG (Homo sapiens, UniProt P11308 1-479); conditions: protein: recombinant; tags: N-terminal GST; dsDNA, one strand shown
T4 sequence: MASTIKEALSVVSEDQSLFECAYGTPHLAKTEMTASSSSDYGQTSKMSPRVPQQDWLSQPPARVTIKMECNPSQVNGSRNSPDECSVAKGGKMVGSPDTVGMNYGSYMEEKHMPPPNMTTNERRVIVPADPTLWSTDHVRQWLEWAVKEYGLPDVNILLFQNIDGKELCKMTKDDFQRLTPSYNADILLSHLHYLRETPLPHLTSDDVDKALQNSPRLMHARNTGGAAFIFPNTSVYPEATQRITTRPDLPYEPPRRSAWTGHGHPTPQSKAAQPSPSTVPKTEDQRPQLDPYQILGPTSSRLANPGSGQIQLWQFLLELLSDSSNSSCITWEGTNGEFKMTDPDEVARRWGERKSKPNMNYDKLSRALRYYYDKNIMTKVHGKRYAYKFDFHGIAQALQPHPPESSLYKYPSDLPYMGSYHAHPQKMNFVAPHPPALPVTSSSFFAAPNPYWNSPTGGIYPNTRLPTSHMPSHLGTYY
Procedure, shortened: as §1

[5] = target: ELF1 (Homo sapiens, UniProt P32519 1-619); conditions: protein: recombinant; tags: N-terminal GST; dsDNA, one strand shown
Sequence of ELF1 (P32519 whole entry): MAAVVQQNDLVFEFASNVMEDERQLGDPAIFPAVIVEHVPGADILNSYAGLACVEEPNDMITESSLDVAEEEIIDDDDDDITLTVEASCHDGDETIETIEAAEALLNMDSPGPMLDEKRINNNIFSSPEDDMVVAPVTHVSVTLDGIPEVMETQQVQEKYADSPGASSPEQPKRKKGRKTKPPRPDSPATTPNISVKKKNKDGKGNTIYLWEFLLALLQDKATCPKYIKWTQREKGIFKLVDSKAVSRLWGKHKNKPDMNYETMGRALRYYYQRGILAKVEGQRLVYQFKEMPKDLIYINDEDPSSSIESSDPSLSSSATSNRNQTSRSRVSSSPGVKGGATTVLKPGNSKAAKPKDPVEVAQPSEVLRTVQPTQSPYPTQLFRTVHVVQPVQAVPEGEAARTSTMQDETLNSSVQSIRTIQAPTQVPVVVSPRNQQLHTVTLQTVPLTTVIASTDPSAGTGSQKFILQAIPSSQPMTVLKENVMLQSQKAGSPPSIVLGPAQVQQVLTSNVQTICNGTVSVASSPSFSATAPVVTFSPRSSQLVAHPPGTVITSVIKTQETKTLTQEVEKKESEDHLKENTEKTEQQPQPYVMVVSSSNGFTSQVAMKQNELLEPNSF
Procedure, shortened: as §1

[6] = target: T5, EHF (Homo sapiens, UniProt Q9NZC4 1-300); conditions: protein: recombinant; tags: N-terminal GST; dsDNA, one strand shown
T5 sequence: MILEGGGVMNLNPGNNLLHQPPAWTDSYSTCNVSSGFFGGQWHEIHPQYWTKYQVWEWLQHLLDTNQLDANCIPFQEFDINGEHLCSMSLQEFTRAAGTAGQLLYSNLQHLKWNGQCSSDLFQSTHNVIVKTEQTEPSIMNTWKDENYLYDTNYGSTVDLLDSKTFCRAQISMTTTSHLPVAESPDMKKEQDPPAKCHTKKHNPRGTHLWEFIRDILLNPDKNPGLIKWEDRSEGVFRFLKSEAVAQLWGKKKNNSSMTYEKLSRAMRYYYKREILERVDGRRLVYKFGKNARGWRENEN
Procedure, shortened: as §1

[7] = target: SPI1 (Homo sapiens, UniProt P17947 1-270); conditions: protein: recombinant; tags: N-terminal GST; dsDNA, one strand shown
Procedure, shortened: as §1

[8] = target: SPIB (Homo sapiens, UniProt Q01892 1-262); conditions: protein: recombinant; tags: N-terminal GST; dsDNA, one strand shown
Sequence of SPIB (Q01892 whole entry): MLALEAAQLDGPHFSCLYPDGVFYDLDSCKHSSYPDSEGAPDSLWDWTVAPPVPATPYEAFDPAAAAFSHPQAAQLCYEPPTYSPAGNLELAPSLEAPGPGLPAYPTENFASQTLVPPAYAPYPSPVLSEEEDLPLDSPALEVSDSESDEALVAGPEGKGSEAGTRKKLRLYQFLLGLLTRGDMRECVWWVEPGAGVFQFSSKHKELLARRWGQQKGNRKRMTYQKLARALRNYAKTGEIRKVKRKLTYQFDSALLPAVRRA
Procedure, shortened: as §1

[9] = target: T6, ELK3 (Homo sapiens, UniProt P41970 1-407); conditions: protein: recombinant; tags: N-terminal GST; dsDNA, one strand shown
T6 sequence: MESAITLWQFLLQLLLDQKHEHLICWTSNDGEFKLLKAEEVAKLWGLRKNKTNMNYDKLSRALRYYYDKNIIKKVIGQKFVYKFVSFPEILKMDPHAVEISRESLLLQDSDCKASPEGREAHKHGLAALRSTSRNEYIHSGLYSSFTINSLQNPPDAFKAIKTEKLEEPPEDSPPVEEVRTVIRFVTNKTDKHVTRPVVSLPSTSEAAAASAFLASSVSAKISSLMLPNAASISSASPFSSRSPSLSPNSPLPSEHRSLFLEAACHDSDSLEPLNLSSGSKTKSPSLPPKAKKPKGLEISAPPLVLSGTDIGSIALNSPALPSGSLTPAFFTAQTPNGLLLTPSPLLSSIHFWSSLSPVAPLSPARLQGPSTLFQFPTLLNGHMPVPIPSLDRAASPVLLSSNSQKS
Procedure, shortened: as §1

[10] = target: T7, FEV (Homo sapiens, UniProt Q99581 1-238); conditions: protein: recombinant; tags: N-terminal GST; dsDNA, one strand shown
T7 sequence: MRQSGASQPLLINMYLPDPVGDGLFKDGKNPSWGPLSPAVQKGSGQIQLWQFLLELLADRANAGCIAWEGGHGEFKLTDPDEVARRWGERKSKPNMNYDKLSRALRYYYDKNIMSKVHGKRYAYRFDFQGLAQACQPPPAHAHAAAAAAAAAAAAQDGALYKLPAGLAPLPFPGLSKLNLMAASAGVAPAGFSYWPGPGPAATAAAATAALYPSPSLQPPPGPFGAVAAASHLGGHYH
Procedure, shortened: as §1

[11] = target: ETV5 (Homo sapiens, UniProt P41161 1-510); conditions: protein: recombinant; tags: N-terminal GST; dsDNA, one strand shown
Sequence of ETV5 (P41161 whole entry): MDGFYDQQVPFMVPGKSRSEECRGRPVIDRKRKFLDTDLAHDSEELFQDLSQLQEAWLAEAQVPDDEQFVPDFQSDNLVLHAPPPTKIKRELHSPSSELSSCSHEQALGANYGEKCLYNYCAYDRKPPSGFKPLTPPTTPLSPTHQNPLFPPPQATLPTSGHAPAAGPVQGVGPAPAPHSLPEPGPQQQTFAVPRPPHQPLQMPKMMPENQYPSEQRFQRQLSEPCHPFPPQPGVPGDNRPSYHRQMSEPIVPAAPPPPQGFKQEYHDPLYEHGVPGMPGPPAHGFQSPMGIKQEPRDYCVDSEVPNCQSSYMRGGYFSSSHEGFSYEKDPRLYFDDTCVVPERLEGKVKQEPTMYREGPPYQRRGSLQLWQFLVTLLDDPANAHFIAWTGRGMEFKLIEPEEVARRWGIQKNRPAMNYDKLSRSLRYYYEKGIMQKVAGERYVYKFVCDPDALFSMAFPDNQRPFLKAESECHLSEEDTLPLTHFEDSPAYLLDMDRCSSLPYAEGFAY
Procedure, shortened: as §1

[12] = target: HSF1 (Homo sapiens, UniProt Q00613 1-529); conditions: protein: recombinant; tags: N-terminal GST; chain copies: 3; dsDNA, one strand shown
Sequence of HSF1 (Q00613 whole entry): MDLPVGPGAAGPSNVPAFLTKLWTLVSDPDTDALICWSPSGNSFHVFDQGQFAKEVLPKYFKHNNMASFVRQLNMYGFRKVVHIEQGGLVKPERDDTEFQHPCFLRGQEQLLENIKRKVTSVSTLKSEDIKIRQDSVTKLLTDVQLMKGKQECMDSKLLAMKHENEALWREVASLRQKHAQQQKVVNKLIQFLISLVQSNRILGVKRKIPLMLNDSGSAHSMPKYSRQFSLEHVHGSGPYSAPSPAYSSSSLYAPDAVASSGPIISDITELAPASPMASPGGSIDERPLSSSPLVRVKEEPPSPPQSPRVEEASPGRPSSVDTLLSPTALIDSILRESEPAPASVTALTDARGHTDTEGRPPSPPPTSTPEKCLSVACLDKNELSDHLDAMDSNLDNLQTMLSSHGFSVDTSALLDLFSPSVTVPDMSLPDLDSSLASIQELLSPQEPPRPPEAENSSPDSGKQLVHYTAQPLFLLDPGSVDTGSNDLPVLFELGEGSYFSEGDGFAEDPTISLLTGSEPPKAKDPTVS
Procedure, shortened: as §1

[13] = target: T8, SPIC (Homo sapiens, UniProt Q8N5J4 1-248); conditions: protein: recombinant; tags: N-terminal GST; dsDNA, one strand shown
T8 sequence: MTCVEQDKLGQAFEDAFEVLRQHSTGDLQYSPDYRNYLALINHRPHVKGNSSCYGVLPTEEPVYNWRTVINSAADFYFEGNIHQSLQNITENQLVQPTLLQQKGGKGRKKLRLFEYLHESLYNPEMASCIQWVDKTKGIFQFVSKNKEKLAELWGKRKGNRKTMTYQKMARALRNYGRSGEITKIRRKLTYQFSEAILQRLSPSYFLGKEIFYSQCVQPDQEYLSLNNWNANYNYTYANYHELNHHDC
Procedure, shortened: as §1

[14] = target: ELF4 (Homo sapiens, UniProt Q99607 1-663); conditions: protein: recombinant; tags: N-terminal GST; dsDNA, one strand shown
Sequence of ELF4 (Q99607 whole entry): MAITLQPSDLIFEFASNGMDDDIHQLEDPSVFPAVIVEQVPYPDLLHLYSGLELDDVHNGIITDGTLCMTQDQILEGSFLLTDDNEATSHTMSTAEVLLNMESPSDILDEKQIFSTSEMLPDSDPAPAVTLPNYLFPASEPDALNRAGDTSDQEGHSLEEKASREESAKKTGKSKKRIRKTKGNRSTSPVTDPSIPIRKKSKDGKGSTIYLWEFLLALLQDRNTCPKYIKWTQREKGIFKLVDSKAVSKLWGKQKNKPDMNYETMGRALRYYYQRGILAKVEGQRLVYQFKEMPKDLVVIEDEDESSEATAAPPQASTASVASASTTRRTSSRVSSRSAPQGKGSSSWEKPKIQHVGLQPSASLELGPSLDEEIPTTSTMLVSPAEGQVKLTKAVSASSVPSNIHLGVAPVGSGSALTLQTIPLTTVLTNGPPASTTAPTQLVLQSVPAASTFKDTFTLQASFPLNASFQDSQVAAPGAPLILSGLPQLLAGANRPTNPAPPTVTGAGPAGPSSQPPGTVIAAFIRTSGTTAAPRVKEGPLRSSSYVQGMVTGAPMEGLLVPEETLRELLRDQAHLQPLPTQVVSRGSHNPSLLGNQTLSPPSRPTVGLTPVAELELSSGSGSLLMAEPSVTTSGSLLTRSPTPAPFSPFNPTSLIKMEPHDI
Procedure, shortened: as §1

[15] = target: T9, ELK4 (Homo sapiens, UniProt P28324-2 1-405); conditions: protein: recombinant; tags: N-terminal GST; dsDNA, one strand shown
T9 sequence: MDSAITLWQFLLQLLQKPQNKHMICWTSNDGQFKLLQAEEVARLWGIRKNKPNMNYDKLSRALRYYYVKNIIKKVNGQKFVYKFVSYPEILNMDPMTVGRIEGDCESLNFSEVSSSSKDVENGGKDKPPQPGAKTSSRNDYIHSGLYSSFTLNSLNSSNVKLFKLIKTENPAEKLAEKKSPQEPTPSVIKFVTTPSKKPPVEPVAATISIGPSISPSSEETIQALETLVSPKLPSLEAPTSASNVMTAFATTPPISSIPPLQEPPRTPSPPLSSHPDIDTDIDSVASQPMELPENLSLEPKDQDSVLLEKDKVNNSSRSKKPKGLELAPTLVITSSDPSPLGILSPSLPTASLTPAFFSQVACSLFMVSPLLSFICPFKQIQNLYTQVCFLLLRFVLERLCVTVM
Procedure, shortened: as §1

[16] = target: T10, ETV2 (Homo sapiens, UniProt O00321 1-342); conditions: protein: recombinant; tags: N-terminal GST; dsDNA, one strand shown
T10 sequence: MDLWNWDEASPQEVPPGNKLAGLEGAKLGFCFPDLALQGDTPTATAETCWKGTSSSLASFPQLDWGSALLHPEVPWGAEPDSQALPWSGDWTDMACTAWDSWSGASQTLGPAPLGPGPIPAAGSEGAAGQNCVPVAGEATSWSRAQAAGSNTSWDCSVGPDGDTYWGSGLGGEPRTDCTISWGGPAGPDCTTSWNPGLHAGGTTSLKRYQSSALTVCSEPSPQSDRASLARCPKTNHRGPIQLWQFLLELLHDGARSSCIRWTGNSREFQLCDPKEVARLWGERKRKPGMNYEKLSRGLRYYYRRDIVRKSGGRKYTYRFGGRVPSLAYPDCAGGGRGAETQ
Procedure, shortened: as §1

[17] = target: T11, ELF3 (Homo sapiens, UniProt P78545 1-371); conditions: protein: recombinant; tags: N-terminal GST; dsDNA, one strand shown
T11 sequence: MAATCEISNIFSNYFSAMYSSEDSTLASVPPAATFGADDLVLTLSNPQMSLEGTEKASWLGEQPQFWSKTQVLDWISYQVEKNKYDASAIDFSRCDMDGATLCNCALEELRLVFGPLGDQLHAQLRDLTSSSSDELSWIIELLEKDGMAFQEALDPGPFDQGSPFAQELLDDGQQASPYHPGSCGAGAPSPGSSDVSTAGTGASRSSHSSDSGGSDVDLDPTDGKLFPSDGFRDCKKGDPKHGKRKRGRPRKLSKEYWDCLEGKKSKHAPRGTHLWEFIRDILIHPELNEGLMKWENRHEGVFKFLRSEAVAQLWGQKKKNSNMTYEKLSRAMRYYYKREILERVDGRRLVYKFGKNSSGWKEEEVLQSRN
Procedure, shortened: as §1

[18] = target: CRX (Homo sapiens, UniProt O43186 1-299); conditions: protein: recombinant; tags: N-terminal GST; dsDNA, one strand shown
Sequence of CRX (O43186 whole entry): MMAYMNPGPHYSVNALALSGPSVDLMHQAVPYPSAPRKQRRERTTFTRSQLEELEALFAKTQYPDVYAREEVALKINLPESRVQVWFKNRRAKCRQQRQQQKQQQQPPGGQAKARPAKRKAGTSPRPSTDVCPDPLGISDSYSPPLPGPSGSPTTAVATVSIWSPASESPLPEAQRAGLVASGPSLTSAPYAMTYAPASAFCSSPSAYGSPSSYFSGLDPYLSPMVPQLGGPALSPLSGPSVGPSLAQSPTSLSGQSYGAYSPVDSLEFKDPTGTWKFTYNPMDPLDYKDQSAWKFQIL
Procedure, shortened: as §1

[19] = target: ETV1 (Homo sapiens, UniProt P50549 1-477); conditions: protein: recombinant; tags: N-terminal GST; dsDNA, one strand shown
Sequence of ETV1 (P50549 whole entry): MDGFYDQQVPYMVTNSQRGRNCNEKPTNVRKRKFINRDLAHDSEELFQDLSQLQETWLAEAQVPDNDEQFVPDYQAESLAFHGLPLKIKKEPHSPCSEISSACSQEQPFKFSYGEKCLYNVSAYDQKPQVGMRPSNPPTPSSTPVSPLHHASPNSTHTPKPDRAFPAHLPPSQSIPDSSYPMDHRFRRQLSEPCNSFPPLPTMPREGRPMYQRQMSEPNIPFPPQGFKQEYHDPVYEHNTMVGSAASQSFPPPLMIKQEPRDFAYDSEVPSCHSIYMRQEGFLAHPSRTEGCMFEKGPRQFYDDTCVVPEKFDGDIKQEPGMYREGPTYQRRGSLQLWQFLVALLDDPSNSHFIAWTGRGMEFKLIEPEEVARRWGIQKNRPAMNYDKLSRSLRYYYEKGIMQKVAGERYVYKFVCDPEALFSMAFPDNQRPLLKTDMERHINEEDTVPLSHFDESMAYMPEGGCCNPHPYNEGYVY
Procedure, shortened: as §1

Sequence: ATAACT
- binding signal [1]: 1.23 fold enrichment (6-mer frequency, TF over GST control)
- binding signal [2]: 1.21 fold enrichment (6-mer frequency, TF over GST control)
- binding signal [3]: 1.29 fold enrichment (6-mer frequency, TF over GST control)
- binding signal [4]: 1.22 fold enrichment (6-mer frequency, TF over GST control)
- binding signal [5]: 1.32 fold enrichment (6-mer frequency, TF over GST control)
- binding signal [6]: 1.24 fold enrichment (6-mer frequency, TF over GST control)
- binding signal [7]: 1.22 fold enrichment (6-mer frequency, TF over GST control)
- binding signal [8]: 1.36 fold enrichment (6-mer frequency, TF over GST control)
- binding signal [9]: 1.22 fold enrichment (6-mer frequency, TF over GST control)
- binding signal [10]: 1.22 fold enrichment (6-mer frequency, TF over GST control)
- binding signal [11]: 1.29 fold enrichment (6-mer frequency, TF over GST control)
- binding signal [12]: 1.15 fold enrichment (6-mer frequency, TF over GST control)
- binding signal [13]: 1.28 fold enrichment (6-mer frequency, TF over GST control)
- binding signal [14]: 1.25 fold enrichment (6-mer frequency, TF over GST control)
- binding signal [15]: 1.22 fold enrichment (6-mer frequency, TF over GST control)
- binding signal [16]: 1.39 fold enrichment (6-mer frequency, TF over GST control)
- binding signal [17]: 1.24 fold enrichment (6-mer frequency, TF over GST control)
- binding signal [18]: 1.29 fold enrichment (6-mer frequency, TF over GST control)
- binding signal [19]: 1.16 fold enrichment (6-mer frequency, TF over GST control)
